# High-throughput results deposited in PubChem by National Center for Advancing Translational Sciences (NCATS).
# Sfp inh: blocks B. subtilis Sfp PPTase activity; Q9F4F7; Biochemical Sfp PPTase activity, qHTS; Potency, µM, actives largely listed as inhibitors; 3.5% of 310,000 active;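 further: the enzyme is Sfp with the accession as filed and its product quenches rhodamine fluorescence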
#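 Fluorescence-quenching assay: 15 nM Sfp-PPTase preincubated 15 min at room temperature with compound, then 5 uM rhodamine-CoA and 12.5 uM BHQ-2-labelled YbbR peptide added. Fluorescence (ex 525/em 598 nm) read at start and after 30 min; difference gives rate.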
# G9a inh: blocks human histone lysine methyltransferase G9a | Q96KQ7 | G9a H3K9 monomethylation, AlphaScreen, 2 h | Potency, µM (highest dose often 102 µM), usual class: inhibitors | 8.8% of 350,000 active | AID 504332; further: nearly all actives have a fitted effect of over 75% in size
#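 Methyltransferase reactions run at room temperature for 2 h (20 nM enzyme, 500 nM biotin-H3K9 peptide, 20 uM SAM) after a 15 min compound preincubation; product detected by AlphaScreen beads and anti-H3K9me1 antibody.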
# JMJD2A Tudor inh: JMJD2A Tudor domain (human) inhibition | O75164 | AlphaScreen JMJD2A-Tudor / H3K4me3 peptide binding | Potency, µM (highest dose often 114 µM), most hits filed as inhibitors | 4.4% of 390,000 active; further: nearly all actives have a fitted effect of over 50% in size
# Target sequence (O75164 whole entry, looked up, the tested form may be a part): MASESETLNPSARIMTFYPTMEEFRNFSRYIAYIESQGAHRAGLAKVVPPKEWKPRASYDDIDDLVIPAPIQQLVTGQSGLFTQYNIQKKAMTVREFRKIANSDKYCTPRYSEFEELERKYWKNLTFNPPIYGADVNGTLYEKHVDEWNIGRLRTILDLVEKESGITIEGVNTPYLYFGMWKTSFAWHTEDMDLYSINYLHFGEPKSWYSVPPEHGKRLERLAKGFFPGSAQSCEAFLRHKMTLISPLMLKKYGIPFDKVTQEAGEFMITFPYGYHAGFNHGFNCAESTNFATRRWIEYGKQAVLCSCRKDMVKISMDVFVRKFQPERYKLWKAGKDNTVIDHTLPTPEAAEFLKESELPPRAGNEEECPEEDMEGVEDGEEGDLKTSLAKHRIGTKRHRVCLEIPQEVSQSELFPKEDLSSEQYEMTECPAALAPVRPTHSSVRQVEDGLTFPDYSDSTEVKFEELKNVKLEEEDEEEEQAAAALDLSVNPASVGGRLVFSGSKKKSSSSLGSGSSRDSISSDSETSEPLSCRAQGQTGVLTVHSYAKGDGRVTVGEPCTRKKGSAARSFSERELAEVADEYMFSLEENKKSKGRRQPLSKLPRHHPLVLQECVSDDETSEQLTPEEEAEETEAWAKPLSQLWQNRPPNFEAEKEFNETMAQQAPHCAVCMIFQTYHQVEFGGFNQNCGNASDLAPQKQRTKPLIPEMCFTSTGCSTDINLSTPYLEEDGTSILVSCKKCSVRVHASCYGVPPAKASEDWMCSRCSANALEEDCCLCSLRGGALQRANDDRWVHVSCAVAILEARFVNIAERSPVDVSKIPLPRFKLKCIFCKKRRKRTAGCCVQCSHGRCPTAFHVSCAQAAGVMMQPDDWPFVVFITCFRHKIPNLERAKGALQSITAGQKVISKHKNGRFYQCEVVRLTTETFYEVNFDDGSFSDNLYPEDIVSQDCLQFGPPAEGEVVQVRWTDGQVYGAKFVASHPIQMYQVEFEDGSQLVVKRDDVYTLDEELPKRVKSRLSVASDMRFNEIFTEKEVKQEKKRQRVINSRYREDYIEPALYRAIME
# L3MBTL1 block: inhibitors of human L3MBTL1. Q9Y468. AlphaScreen L3MBTL1–H3K9me1 peptide binding. Potency, µM (doses to about 57.1 µM), hits mostly inhibitors. 0.66% of 230,000 active; further: nearly all actives have a fitted effect of over 60% in size
#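 L3MBTL1 50 nM + b-AHA-H3(1-15)K9me1 75 nM, 30 min RT; compound added, 30 min RT; streptavidin donor/Ni-chelate acceptor beads 10 ug/mL each final, 30 min RT dark; AlphaScreen read.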
# BAZ2B block: blocks human BAZ2B. Q9UIF8. AlphaScreen BAZ2B-H3K14Ac peptide displacement. Potency, µM (top dose mostly 114 µM), usual class: inhibitors. 4.4% of 360,000 active; further: nearly all actives have a fitted effect of over 60% in size
#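 AlphaScreen displacement of biotin-H3(5-23)K14Ac peptide (50 nM final) from BAZ2B (50 nM final) in PBS pH 7.4, 0.01% Tween-20; complex preformed 30 min RT, then compounds (top 110 uM) 30 min RT, beads 20 min dark.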
# HP1b binding inh: inhibitors of HP1-beta chromodomain binding to methylated histone tails; AID 540317; P83916; Potency, µM (titrated, usually from 114 µM), actives largely listed as inhibitors; 0.56% of 390,000 active; AlphaScreen HP1-beta / biotin-H3K9me3 peptide binding; further: nearly all actives have a fitted effect of over 70% in size
#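 AlphaScreen: HP1-beta (50 nM) preformed 30 min with biotin-H3(1-18)K9me3 peptide (50 nM) in PBS pH 7.4, 0.01% Tween-20. Compound added for 30 min at RT, then streptavidin donor/nickel chelate acceptor beads (10 ug/mL) for 30 min.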
# Numbers stand for hits; – = inactive; ? = inconclusive; · = not tested or not shown; [ ] = remark or other dose. An excerpt weighted towards active compounds, which were near 12% of everything screened. The call rests on the fitted dose curve; in most records, active means well fitted curve in the direction sought with a large enough effect; inconclusive means small, poorly fitted or top-dose-only effect, or another doubt; inactive means no such curve, though single readings can be large; an effect the other way counts as inactive or inconclusive.
SMILES,Sfp inh,G9a inh,JMJD2A Tudor inh,L3MBTL1 block,BAZ2B block,HP1b binding inh
COc1ccccc1NC(=O)Cn1c(O)c(N=NC(=O)c2ccccc2O)c2ccccc21,–,44.7µM,–,–,56.2µM,–
CO/N=C(\C)CCN1CCCCc2nc(C)c(C)cc21,–,·,·,·,·,·
C[n+]1ccccc1/C=C/c1ccc([N+](=O)[O-])cc1,–,25µM,–,·,–,–
CCOC(=O)c1[nH]cnc1C(=O)O,–,–[12.7 µM],2µM,·,20µM,–
COc1cc(C2C3=C(CCCC3=O)Nc3ccc4ncccc4c32)ccc1O (stereo not drawn),–,–,–,–,–,–
C#CCOCCOCCOCCNc1nc(N2CCN(C(=O)C([C@@H](C)O)n3cc([C@@H](N)CCCCN)nn3)CC2)nc(N2CCN(C(=O)[C@H](CC(N)=O)n3cc(C(N)[C@@H](C)CC)nn3)CC2)n1 (stereo partly drawn),·,·,?,–,·,–
CC(=O)Nc1ccc(S(=O)(=O)N2CCN(Cc3ccccc3[N+](=O)[O-])CC2)cc1,–,?,–,·,–,–
O=C(NCC1CC1)Nc1ccc(Cl)cc1,–,–,–,·,–,–
O=C(CN1C=NS(=O)(=O)c2ccccc21)Nc1ccc(F)cc1,·,–,–,·,–,–
Cc1cccc(C)c1NC(=O)C(NC(=O)CN1C(=O)c2ccccc2C1=O)c1ccccc1 (stereo not drawn),–,–,–,–,–,–
CC(=O)NC(=S)Nc1ccc(NC(=O)COc2ccc(Cl)cc2Cl)cc1,–,–[12.7 µM],–,–,–,–
CN(C)c1ccc(N=Nc2ccccc2C(=O)OCC(=O)N(C)C2CCCCC2)cc1,–,20µM,?,28.2µM,8.91µM,–
NC(=O)c1cc(NC(=O)CCNS(=O)(=O)c2cccc(C(F)(F)F)c2)cc(C(N)=O)c1,–,–,–,·,–,–
CC(C)(C)/C(O)=C/c1nc2ccccc2oc1=O,–,·,–,–,–,–
O=C(NCc1ccco1)c1cccc2c1C(=O)c1ccc(/C=C/c3ccccc3)cc1S2(=O)=O,·,·,40µM,?,·,?
CCC(=O)NNc1ncnc2ccccc12,–,–,–,–,–,–
CN(C)CCCn1c(NC(=O)C2CCCCC2)nc2ccccc21,–,–,–,–,–,–
COCCN1C(=O)C(=O)/C(=C(/O)c2ccc(S(=O)(=O)N3CCOCC3)cc2)C1c1cccc(OC)c1 (stereo not drawn),–,71µM,–,·,–,–
COc1ccc(-c2[nH]ncc2CN2CCCC(C(=O)c3cccc(OC)c3)C2)cc1 (stereo not drawn),–,44.7µM,–,–,–,–
Cc1cc2c3c(cccc3n1)C(=O)c1ccccc1-2,–,·,·,·,·,·
CCCn1cc(SCC(=O)NCc2ccco2)c2ccccc21,–,39.8µM,–,–,?,–
COc1cc(C2CC(=O)Oc3cc(C)c(Br)c(C)c32)cc(OC)c1OC (stereo not drawn),–,–,–,–,·,–
O=C(NNc1ccccc1)Nc1ccccc1F,–,50µM,–,·,?,–
O=C(COc1ccccc1Cl)Nc1ccc(OCc2cc(=O)n3ccsc3n2)cc1,·,–,–,·,–,–
Clc1ccc(/C=N/Nc2nn[nH]n2)cc1,–,10µM,?,–,–,–
SMILES,Sfp inh,G9a inh,JMJD2A Tudor inh,L3MBTL1 block,BAZ2B block,HP1b binding inh
CC(C)(C)N(Cc1ccc2c(c1)OCO2)C(=O)/C=C\S(=O)c1ccccc1 (stereo not drawn),·,·,–,·,·,–
CCc1ccccc1NC(=O)C(C)n1nc(-c2ccc(C)c(C)c2)ccc1=O (stereo not drawn),·,–,?,·,–,–
COc1ccc(C(=O)N2CCC3(CCN(C(=O)Nc4cccc(C#N)c4)CC3)CC2)cc1,–,–[12.7 µM],·,·,·,·
O=C(CN(Cc1ccc2c(c1)OCO2)C(=O)CSc1nc2ccccc2o1)NC1CCCCC1,79µM,–[2.33 µM],–,–,–,–
CCOC(=O)N1CCN(C2=C(NS(=O)(=O)c3ccc(NC(C)=O)cc3)C(=O)c3ccccc3C2=O)CC1,–,28µM,?,·,45µM,–
Cc1ccsc1C1C=C(c2cccc(Br)c2)Nc2ncnn21 (stereo not drawn),45µM,10µM,–,–,–,–
CN(CCCC1CCCC1)C(=O)CC1C(=O)NCCN1Cc1ccc(F)cc1 (stereo not drawn),–,79µM,–,·,?,–
COCCCn1c(C23CC4CC(CC(C4)C2)C3)n[nH]c1=S,?,·,7.9µM,–,–,–
Cc1cccc(C2NC(=O)c3c(sc(C)c3C)N2)c1O (stereo not drawn),89.1µM,–[12.7 µM],–,–,–,–
CCN1C/C(=C\c2cccc(C)c2)c2nc3ccccc3c(C(=O)O)c2C1,79µM,–[0.501 µM],·,–,?,·
O=C(Nc1ccccc1)N(Cc1c[nH]c2ccccc12)C1CCCCCC1,·,–,?,·,·,–
CCN(CC)CCCN1C(=O)C(O)=C(C(=O)c2cc3ccccc3o2)C1c1ccccn1 (stereo not drawn),–,?,–[11.4 µM],–,–,–
O=c1cc(CN2CCN(Cc3ccc(F)cc3)C(CCO)C2)[nH]c2ccccc12 (stereo not drawn),–,25µM,–,–,–,–
CCCC[C@]12Cc3ccccc3C(O1)c1c(cc(-c3ccccc3)oc1=O)O2,–,–[2.33 µM],·,·,?,·
